Laboratory results taken from PubChem BioAssay (EPA / NIEHS).
Calls of active or inactive are those of the source. The calls were made as follows: active = hit-call score of the fitted dose curve at least 0.9, where 1 is the maximum; inactive = score below 0.9.

assay: ATG_AP_2_CIS: Attagene CIS-FACTORIAL HepG2 Assay for human Activator Protein 2 (AP-2) (AID 2282932); conditions: HepG2 AP-2 cis-reporter, Attagene transcription factor profiling; actives raise or lower the signal
Description: ATG_CIS is a cell-based, multiplexed-readout assay that uses HepG2, a human liver cell line, with measurements taken at 24 hours after chemical dosing in a 24-well plate.ATG_AP_2_CIS is one of 52 assay component(s) measured or calculated from the ATG_CIS assay. It is designed to make measurements of mRNA induction, a form of inducible reporter, as detected with fluorescence intensity signals by Reverse transcription polymerase chain reaction (RT-PCR) and Capillary electrophoresis technology.Data from the assay component ATG_AP_2_CIS was analyzed into 1 assay endpoint. This assay endpoint, ATG_AP_2_CIS, was analyzed with bidirectional fitting relative to DMSO as the negative control and baseline of activity. Using a type of inducible reporter, measures of mRNA for gain or loss-of-signal activity can be used to understand the reporter gene at the transcription factor-level as they relate to the gene TFAP2A and TFAP2B and TFAP2D. Furthermore, this assay endpoint can be referred to as a primary readout, because this assay has produced multiple assay endpoints where this one serves a reporter gene function. To generalize the intended target to other relatable targets, this assay endpoint is annotated to the dna binding intended target family, where the subfamily is basic helix-turn-helix leucine zipper.
Human liver HepG2 cells are transiently transfected with multiple reporter transcription units (MRTUs) in 6-well plates using FuGene 6 reagent (Roche; 3 ml FuGene/1 mg DNA). The MRTU constructs are regulated by a cis-regulating element (promoter). […] A major difference between the CIS and TRANS system is that in CIS activities of endogenous TFs are measured, whereas the TRANS assay evaluates changes in activities of exogenous, chimeric NR-Gal4 proteins. […] At the end of 24 hour incubation, total RNA was isolated using TriZol reagent (Invitrogen). The isolated RNA is then reverse-transcribed using oligo(dT) primer and Mo-MLV reverse transcriptase (Invitrogen) with DNAse I (Ambion) treatment for 30 min. The one-tenth of the produced cDNA was amplified by PCR using Taq DNA polymerase (Invitrogen) and two reporter sequence-specific primers. The PCR products were fluorescently labeled by primer extension with 6-arboxyfluorescein (6-FAM) 5'-labeled reporter sequence-specific primer (2 min at 95 C, 20 s at 68 C and 10 min at 72 C) and these products were digested with 5U of HpaI (New England Biolabs) for 2h at 37 C. The fragments were purified using Qiaquick PCR columns (Qiagen), analyzed on an ABI 3130xL genetic analyzer (Applied Biosystems) with peak positions identified by using a set of X-rhodamine (ROX)-labeled MapMarker1000 molecular weight standards (BioVentures). The raw capillary electrophoresis data was processed using Attagraph software (Attagene).

SMILES	outcome	AC50
O=C(Oc1ccccc1)c1ccc2ccccc2c1O	inactive	–
CCCCOCCOC(=O)COc1nc(Cl)c(Cl)cc1Cl	inactive	–
C=CCCCCCCCCC(=O)OCCCC	inactive	–
CC(=O)Oc1ccc(C)cc1	inactive	–
O=C1c2ccccc2C(=O)C1c1nc2ccccc2c(Br)c1O	inactive	–
CC/C=C\C/C=C\C/C=C\CCCCCCCC(=O)O	inactive	–
O=C(O)c1cc2ccccc2nc1C(=O)O	inactive	–
NC(=O)N=NC(N)=O	inactive	–
C1=CCCC1	inactive	–
O=[N+]([O-])c1ccc(CO)cc1	inactive	–
CCOC(=O)Cc1cccc2ccccc12	inactive	–
CCN(CCO)c1cccc(C)c1	inactive	–
CO[Si](OC)(OC)c1ccccc1	inactive	–
COc1ccc(NC(C)=O)cc1N	inactive	–
CCc1ccc2c(c1)C(=O)c1ccccc1C2=O	inactive	–
C(=CC=Nc1ccccc1)C=CNc1ccccc1	inactive	–
Oc1ccc(Cl)cc1Cc1cc(Cl)ccc1O	–	15.4 µM (active)
CC(=O)NS(=O)(=O)c1ccc(N)cc1	inactive	–
Clc1nc2ccccc2s1	inactive	–
CC1=CC[C@H]2C[C@@H]1C2(C)C	inactive	–

SMILES	outcome	AC50
Nc1ccc2cc3ccccc3cc2c1	inactive	–
O=P(O)(O)Oc1ccccc1	inactive	–
OCCN(CCO)c1ccccc1	inactive	–
CCOC(=O)CC	inactive	–
O=C1CCCC1	inactive	–
CCCCCCCC/C=C\CCCCCCCC(=O)OCCO	inactive	–
C#CC1(O)CC[C@H]2[C@@H]3CCC4=CCCC[C@@H]4[C@H]3CC[C@@]21C (stereo not given in full)	inactive	–
CCCC(=O)OCc1ccccc1	inactive	–
C=CC(=O)OCCOC1C2CCC1C1CC=CC12 (stereo not given)	inactive	–
Nc1ccc(-c2ccc(F)cc2)cc1	inactive	–
O=C(OCC1CCC2OC2C1)C1CCC2OC2C1 (stereo not given)	inactive	–
O=C1CCCCCCCCCCCCCCCO1	inactive	–
CCCCCCCCCCc1ccccc1	inactive	–
CC1=Nc2ccc3ccccc3c2C1(C)C	inactive	–
CCCc1ccc(OC)cc1	inactive	–
CC(=O)CC(N)=O	inactive	–
C=COCCCC	inactive	–
CCCC(C)CCC(C)=O (stereo not given)	inactive	–
CC(C)=CCC/C(C)=C\C#N	inactive	–
C=CC(C)(CCC=C(C)C)OC(=O)C(C)C (stereo not given)	inactive	–
